Measured values taken from PubChem BioAssay (NCI).
This is part of a sample that, as a whole, favours compounds with a hit. Of some 83,000 tested, about 20% had one in any assay.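 Step 1: grow cells in 96-well plates. Step 2: add test compound at a single concentration. Step 3: incubate 48 h. Step 4: record percent growth.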

Legend:
Test in all cases: NCI-60 one-dose screen, 48 h (100 = growth as untreated, 0 = no growth, -100 = all killed)
Details in all cases: 10 µM unless noted; active = growth percent below 10; inactive = the rest
[1] = test system: SNB-75 CNS
[2] = test system: SNB-19 CNS
[3] = test system: U251 CNS
[4] = test system: SK-MEL-5 melanoma
[5] = test system: UACC-62 melanoma
[6] = test system: LOX IMVI melanoma
[7] = test system: SK-MEL-28 melanoma
[8] = test system: EKVX NSCLC
[9] = test system: SN12C renal
[10] = test system: UO-31 renal
[11] = test system: TK-10 renal
[12] = test system: ACHN renal
[13] = test system: CAKI-1 renal
[14] = test system: A498 renal
[15] = test system: MOLT-4 leukemia
[16] = test system: SR leukemia
[17] = test system: CCRF-CEM leukemia
[18] = test system: PC-3 prostate
[19] = test system: SK-MEL-2 melanoma

Measured: growth

O[C@@H]1Cc2ccc3ccccc3c2N[C@H](c2ccoc2)C1
inactive: [1] 95.5% | [2] 102% | [3] 100% | [4] 92.8% | [5] 101% | [6] 92.7% | [7] 125% | [8] 95.9% | [9] 103% | [10] 82.3% | [11] 106% | [12] 103% | [13] 96.6% | [14] 84.4% | [15] 88.2% | [16] 93.3%

NCCCc1nnc(CCC(=O)c2nc3ccccc3[nH]2)o1
inactive: [1] 90.8% | [2] 102% | [3] 102% | [4] 108% | [5] 90.2% | [6] 90.9% | [7] 105% | [8] 117% | [9] 92.3% | [10] 91.8% | [11] 102% | [12] 97.1% | [13] 103% | [14] 97.4% | [17] 90.9% | [15] 98.2% | [16] 84.5%

O=C(C(=O)N1CCCCC1)c1ccc(OC2OC(CO)C(O)C(O)C2O)cc1 (stereo unspecified)
inactive: [1] 91.9% | [2] 96.8% | [18] 97.3% | [4] 105% | [5] 97.9% | [7] 104% | [19] 99.4% | [8] 111% | [9] 98.9% | [10] 105% | [11] 107% | [12] 107% | [13] 94.4% | [14] 126% | [17] 97.7% | [15] 87.7% | [16] 101%

O=C(CCc1nnc(Cn2ccnc2)o1)c1nc2ccccc2[nH]1
inactive: [1] 97.9% | [2] 108% | [3] 110% | [4] 104% | [5] 91% | [6] 90.4% | [7] 116% | [8] 99.2% | [9] 98.5% | [10] 92% | [11] 110% | [12] 107% | [13] 110% | [14] 101% | [17] 101% | [15] 92.8% | [16] 87.7%

Clc1ccc(-c2nc(-c3cccs3)no2)c(Cl)c1
inactive: [1] 63.5% | [2] 104% | [18] 83.2% | [4] 83.9% | [5] 89% | [6] 103% | [7] 104% | [19] 123% | [8] 72.6% | [9] 101% | [10] 70.9% | [11] 71.4% | [12] 99.8% | [13] 82% | [14] 111% | [17] 86%

O=C(CCc1nnc(Cn2cncn2)o1)c1nc2ccccc2[nH]1
inactive: [1] 99.1% | [2] 111% | [3] 103% | [4] 105% | [5] 97.9% | [6] 94.4% | [7] 105% | [8] 116% | [9] 92.6% | [10] 92.4% | [11] 108% | [12] 113% | [13] 102% | [14] 96% | [17] 96.4% | [15] 92.4% | [16] 82%

COc1ccc(-c2cc(Cc3cccs3)c(=O)n(Cn3cncn3)n2)cc1
inactive: [1] 106% | [2] 91.8% | [3] 97.2% | [4] 92.9% | [5] 86.2% | [6] 98% | [7] 108% | [8] 103% | [9] 93.1% | [10] 86.4% | [11] 113% | [12] 97.6% | [13] 98.3% | [14] 83.5% | [15] 93% | [16] 84%
